A selection: hits, their analogues and other compounds. The true share with any hit is near 3.4%.
JMJD2E inh = blocks human JMJD2E demethylase activity. B2RXH2. JMJD2E catalytic domain, FDH-coupled NADH fluorescence (FDH is formaldehyde dehydrogenase). Potency, µM (top dose mostly 57.1 µM), most hits filed as inhibitors. hit rate 1.6% among 230,000. AID 2147; active = well fitted inhibition curve with a large enough effect, not every such curve was filed as active; inconclusive = small, poorly fitted or top-dose-only effect, or another doubt; inactive = no such curve, though single readings can be large or run the other way; note: nearly all actives have a fitted effect of over 50% in size
Target sequence (B2RXH2 1-337 limits assumed): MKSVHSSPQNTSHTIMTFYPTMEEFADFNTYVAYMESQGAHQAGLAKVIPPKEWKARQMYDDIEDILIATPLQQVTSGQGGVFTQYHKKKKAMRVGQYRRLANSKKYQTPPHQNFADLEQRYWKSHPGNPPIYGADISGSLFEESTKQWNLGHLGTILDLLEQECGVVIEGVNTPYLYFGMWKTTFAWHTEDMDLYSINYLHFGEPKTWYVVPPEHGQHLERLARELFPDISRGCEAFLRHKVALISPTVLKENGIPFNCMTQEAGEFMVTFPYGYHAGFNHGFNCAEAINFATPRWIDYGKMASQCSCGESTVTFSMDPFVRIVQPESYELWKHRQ
Tau fibril ThT = tau fibrillization inhibition (ThT binding); recombinant tau K18 P301L, heparin-induced fibrillization, ThT fluorescence; AID 1460; Potency, µM (top dose mostly 57.4 µM), actives largely listed as inhibitors; hit rate 2.1% among 270,000; P10636; note: nearly all actives have a fitted effect of over 55% in size
Target sequence (P10636 561-689 P618L limits assumed): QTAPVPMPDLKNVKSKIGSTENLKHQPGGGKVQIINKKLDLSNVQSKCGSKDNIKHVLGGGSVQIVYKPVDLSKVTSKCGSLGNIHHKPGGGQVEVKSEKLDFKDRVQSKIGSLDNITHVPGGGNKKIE
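ThT emission at 510 nm, taken 1 hr after adding 30 uM dye, quantifies aggregates formed when 20 uM heparin acts on human tau K18 P301L for 6 hr at 37 C.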
RGS12 GoLoco inh = blocks human Gai1 binding to RGS12 GoLoco peptide, red readout; P63096; Gai1:RGS12 GoLoco peptide FP, rhodamine, 10 min; Potency, µM (titrated, usually from 61.6 µM), hits mostly inhibitors; hit rate 0.44% among 230,000; AID 880; active = well fitted inhibition curve with a large enough effect, not every such curve was filed as active; inactive = no such curve, though single readings can be large or run the other way; note: nearly all actives have a fitted effect of over 30% in size
Tau fluor cs = counter-screen for tau fibril formation inhibitors; AID 1463; Potency, µM (titrated, usually from 57.7 µM); tau K18 P301L (four-repeat tau fragment) Alexa594 fluorescence, heparin fibrillization; hit rate 0.93% among 280,000; note: nearly all actives have a fitted effect of over 55% in size
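Human K18 P301L tau (15 uM unlabeled plus 0.24 uM Alexa 594-labeled, final) in 100 mM sodium acetate pH 7 was mixed with compound and 20 uM heparin and incubated 6 hr at 37 C.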
Tau FP inhib = blocks human tau fibril formation measured by polarization | Potency, µM (series often up to 57.7 µM), hits mostly inhibitors | K18 P301L tau heparin fibrillization, Alexa594 FP, 6 h | AID 1468 | P10636 | hit rate 0.39% among 280,000; note: nearly all actives have a fitted effect of over 55% in size
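Human K18 P301L fragment (15 uM unlabeled plus 0.24 uM Alexa 594-labeled) in 100 mM sodium acetate pH 7 with compound, aggregation induced by 20 uM heparin for 6 hr at 37 C. ThT (30 uM) added for 1 hr, then Alexa 594 FP read.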
Of the large screens only hits and unclear results are named; the others gave an inactive call; ! = not active in a repeat; [ ] = another dose, or the depositor's remark. Unless noted, calls come from the whole dose curve; as a rule, active = well fitted curve in the direction sought with a large enough effect; inconclusive = small, poorly fitted or top-dose-only effect, or another doubt; inactive = no such curve, though single readings can be large; an effect the other way counts as inactive or inconclusive.

CC(C)(C)C(=O)c1sc2nc(-c3cccs3)cc(C(F)(F)F)c2c1N	JMJD2E inh 6.3µM, Tau fibril ThT inconclusive
O=C(N/N=C/c1ccncc1)c1cccc(S(=O)(=O)Nc2ccc(Cl)cc2)c1	JMJD2E inh 3.5µM
Cc1cc(Cl)ccc1N=C1N=C(N)c2ccccc21	none
Cc1nn(CCC(=O)Nc2ccc(Cl)cc2)c(C)c1S(=O)(=O)N1CCCCC1	Tau FP inhib inconclusive (no result: JMJD2E inh, RGS12 GoLoco inh)
CCN1C(=O)[C@@H]2[C@H]3C(=CC[C@H]2C1=O)C(=O)[C@H]1OC1[C@H]3O (some centres undefined)	Tau fibril ThT 4µM, Tau FP inhib inconclusive (no result: JMJD2E inh, RGS12 GoLoco inh)
CCCN1CCC(=NNc2ccc(S(=O)(=O)N3CCOCC3)cc2[N+](=O)[O-])CC1	none
C=CCN1CCc2c(cc(O)c(O)c2Cl)C(c2ccccc2)C1 (centres undefined)	JMJD2E inh 13µM, Tau fibril ThT inconclusive
COc1ccc(-c2nc(SCC(=O)NC3CCCC3)c(-c3ccccc3)[nH]2)cc1OC	Tau fibril ThT inconclusive, Tau fluor cs 14µM[quencher], Tau FP inhib inconclusive (no result: JMJD2E inh, RGS12 GoLoco inh)
CCOC(=O)c1c(S(=O)(=O)N2CCCC(C(=O)N3CCN(c4cccc(C)c4C)CC3)C2)c(C)n(C)c1C (centres undefined)	Tau fibril ThT inconclusive (no result: JMJD2E inh, RGS12 GoLoco inh)
CNc1sc(C(=O)c2cccs2)c(N)c1-c1nc2ccccc2s1	Tau fibril ThT 7.9µM, Tau fluor cs 11µM[quencher], Tau FP inhib 32µM
COc1ccccc1N/C=C/c1onc(C)c1[N+](=O)[O-]	Tau fibril ThT inconclusive
CC1CCCN(c2ccc(C(=O)Nc3nnc(C4CC4)s3)cc2[N+](=O)[O-])C1 (centres undefined)	Tau fibril ThT 4µM, Tau FP inhib inconclusive
O=[N+]([O-])c1cc2c(cc1/C=N\NS(=O)(=O)c1ccccc1)OCO2	Tau fibril ThT inconclusive, Tau FP inhib inconclusive
Nc1ccc(OC(=O)Nc2ccc(O)cc2)cc1	JMJD2E inh 18µM, Tau fluor cs inconclusive, Tau FP inhib inconclusive (no result: Tau fibril ThT)
O=C(O)c1ccc(N=c2oc3cc(O)ccc3cc2C(=O)NCc2ccccc2)cc1	Tau fibril ThT 28µM (no result: JMJD2E inh)
COc1ccc(-c2nc(SCC(=O)NC3CCCC3)c(-c3ccc(F)cc3)[nH]2)cc1OC	Tau fibril ThT inconclusive, Tau fluor cs 13µM[quencher], Tau FP inhib inconclusive (no result: JMJD2E inh, RGS12 GoLoco inh)
Cc1cc(C)n(CC(O)COCc2ccccc2)n1 (centres undefined)	none (no result: RGS12 GoLoco inh)
O=C(Cc1c[nH]c2ccccc12)N/N=C/c1ccc(F)cc1	none
O=C1NN(c2ccccc2)C(=O)/C1=C\c1ccc(-c2cc([N+](=O)[O-])ccc2O)o1	JMJD2E inh inconclusive, Tau fibril ThT 3.5µM, Tau fluor cs 7.9µM[quencher], Tau FP inhib inconclusive
COc1ccc(OC)c2sc(N3CCN(C(=O)c4ccc5c(c4)CCCC5)CC3)nc12	Tau fibril ThT inconclusive (no result: JMJD2E inh, RGS12 GoLoco inh)
CC(C)C(C(=O)O)N1C(=O)/C(=C/c2cccn2C)SC1=S (centres undefined)	Tau fibril ThT inconclusive
COc1cc(/C=C/c2nc(C#N)c(N3CCCCCC3)o2)cc(OC)c1OC	Tau fibril ThT inconclusive, Tau fluor cs inconclusive (no result: JMJD2E inh, RGS12 GoLoco inh)
O=C(O)c1ccc(N/N=C/c2cccc(F)c2)cc1	none
COc1ccc(/C=N/OCC(=O)N=Nc2c(O)[nH]c3ccc(Br)cc23)cc1	Tau fibril ThT 5µM, Tau fluor cs inconclusive, Tau FP inhib inconclusive
CC1(OC(=O)c2cccs2)C(=O)C=C2C=C(c3ccsc3)OC=C2C1=O (centres undefined)	Tau FP inhib inconclusive
O=S(=O)(Nc1ccc(Cl)cc1)c1ccc(NS(=O)(=O)c2ccc3c(c2)OCCO3)cc1	Tau fluor cs inconclusive, Tau FP inhib 14µM (no result: JMJD2E inh, RGS12 GoLoco inh)
Cc1ccc(-c2cc(C(=O)N/N=C/c3c[nH]c4ccccc34)[nH]n2)cc1	JMJD2E inh inconclusive, Tau fibril ThT inconclusive, Tau fluor cs 16µM[quencher], Tau FP inhib inconclusive
COc1ccc(C2c3c(oc4ccc(Cl)cc4c3=O)C(=O)N2CCCN(C)C)cc1OC (centres undefined)	none (no result: JMJD2E inh, RGS12 GoLoco inh)
O=C(Nc1cccc(F)c1)c1ccc(-c2ccccc2C(F)(F)F)o1	Tau fluor cs inconclusive, Tau FP inhib inconclusive
Nc1ccccc1N=c1ssnc1Cl	JMJD2E inh inconclusive, Tau fibril ThT 22µM, Tau FP inhib inconclusive
CNC(=O)CN1C(=O)COc2ccc(S(=O)(=O)N3CCC(C)CC3)cc21	none (no result: JMJD2E inh, RGS12 GoLoco inh)
O=C(NCc1ccccc1)C1CCN(S(=O)(=O)c2ccc3c(c2)CCCN3C(=O)C2CCC2)CC1	none (no result: JMJD2E inh, RGS12 GoLoco inh)
Cc1ccc(N=c2ssnc2Cl)cc1	JMJD2E inh 11µM, Tau fibril ThT 14µM, Tau FP inhib inconclusive
COc1ccc(N2CCN(C(=O)C3CCN(S(=O)(=O)c4cnc[nH]4)CC3)CC2)cc1	none (no result: JMJD2E inh, RGS12 GoLoco inh)
O=C(N/N=C/c1ccc(O)c2ncccc12)c1cccc(Br)c1	Tau fibril ThT 6.3µM, Tau fluor cs inconclusive
COc1ccccc1Cc1nc2ccccc2nc1SCC(=O)N1CCC(C)CC1	none (no result: JMJD2E inh, RGS12 GoLoco inh)
NC(=O)c1sc(=S)n2c1[nH]c(=O)c1sccc12	Tau fibril ThT 11µM
Cc1ccc(N=Nc2c(O)ccc3n[nH]nc23)cc1	Tau fibril ThT 3.5µM, Tau fluor cs inconclusive
O=C(CCN1CCN(C(c2ccccc2)c2ccccc2)CC1)N/N=C/c1ccc(O)cc1O	JMJD2E inh inconclusive, Tau fluor cs 16µM[quencher], Tau FP inhib inconclusive
CCN(CC)c1cc(C)c2cc(NC(=O)/C=C/c3ccccc3OC(C)C)ccc2n1	Tau fibril ThT inconclusive, Tau fluor cs 7.9µM[quencher], Tau FP inhib inconclusive (no result: JMJD2E inh, RGS12 GoLoco inh)
CNC(=S)N(CCc1c(C)[nH]c2ccccc12)Cc1ccco1	none
Cc1cc(Cl)ccc1N=c1ssnc1Cl	JMJD2E inh 11µM, Tau fibril ThT 14µM, Tau FP inhib 22µM
Cc1ccc(Nc2nc(NCc3ccco3)c3ccccc3n2)cc1	JMJD2E inh inconclusive, Tau fluor cs inconclusive
O=C(Cn1cc2c(n1)CCCC2)NCc1ccccn1	RGS12 GoLoco inh 16µM
CC12CCC(C(=O)N/N=C/c3ccc(O)cc3O)(OC1=O)C2(C)C (centres undefined)	JMJD2E inh 25µM
CC1CCn2c(nc3cc(C(=O)NCc4ccc(OC(C)C)cc4)ccc32)C1 (centres undefined)	none (no result: JMJD2E inh, RGS12 GoLoco inh)
O=C(N/N=C/c1ccccn1)c1cc(-c2cccc3ccccc23)n[nH]1	JMJD2E inh inconclusive, Tau fibril ThT inconclusive
O=C(COC(=O)c1ccc(N2CCOCC2)c([N+](=O)[O-])c1)Nc1ccc2c(c1)OCO2	Tau fibril ThT inconclusive
O=C(Cn1cc2c(n1)CCCC2)NCc1cccs1	none
c1ccc2[nH]c(-c3ccnc4ccccc34)nc2c1	JMJD2E inh inconclusive, RGS12 GoLoco inh 25µM!
CN1[C@H](CC(=O)c2ccccc2)CCC[C@H]1C[C@@H](O)c1ccccc1	none
CC1=NN(c2nc(-c3ccc(C)cc3)cs2)C(=O)C1N=Nc1ccc(C(N)=O)cc1 (centres undefined)	Tau fibril ThT 2.8µM, Tau fluor cs inconclusive
COc1cccc(CNC(=O)Cc2c(C)c3c(cc(C)c4c(C)coc43)oc2=O)c1	none (no result: JMJD2E inh, RGS12 GoLoco inh)
O=C(Nc1ccc(Cl)c(-c2nc3ccccc3[nH]2)c1)c1ccc2c(c1)OCO2	Tau fibril ThT inconclusive, Tau fluor cs inconclusive, Tau FP inhib 18µM
CCOc1ccc2nc(Cl)c(C3CC(c4ccc(OC)cc4)=NN3S(C)(=O)=O)cc2c1 (centres undefined)	Tau fluor cs inconclusive, Tau FP inhib 35µM (no result: JMJD2E inh, RGS12 GoLoco inh)

Compound activity as filed in PubChem BioAssay.
